The values below come from PubChem BioAssay (Tox21).

Each structure is given as a SMILES string. Unmarked numbers belong to inactive results. Entries that show only a call come without a potency. The source made the active and inactive calls. Calls come from the whole dose curve. Numbered stars: 1 amine (or outer) side, 2 acyl side, 3 side chain; on linkers, the order of the positions; unused ones are H or OH. Bridge positions count the residues as written; N and C are the ends. Square brackets hold non-standard residues; d marks the D form. Peptide text beside a SMILES is read from it. I, II: the chains in the order shown. Actinocin(9to1) = Cc1c2oc3c(C)ccc(C(=O)[*:1])c3nc-2c(C(=O)[*:2])c(N)c1=O; NMeV = CN[C@H](C(=O)O)C(C)C; Sar = CNCC(=O)O

This assay is described as follows: G protein-coupled receptor (GPCR) small molecule agonists, calcium flux assay: HEK293 wild type cell line counter screen (AID 1920065). The following applies: HEK293 WT calcium flux, fluorescence, agonist mode; series mostly up to 57.6 µM. An outline of the steps: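 Wild-type HEK293 cells plated 18 h, loaded with calcium dye 1 h at 37 C, then compounds added in agonist mode (ATP as positive control). Kinetic fluorescence Ex/Em 480/540 recorded 3 min at 1 sec intervals; 15 concentrations, triplicate.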
With `COC(=O)c1c(Cl)c(Cl)c(C(=O)OC)c(Cl)c1Cl`, the Potency result is “inactive”.

As for `c1ccc2cc3c4ccccc4c4ccccc4c3cc2c1`, the Potency result was “inactive”.

`Cn1cc(S(C)=O)c(=O)c2ccc(F)cc21` (centres undefined): the Potency entry is “inactive”.

In the case of `O=Cc1ccc(C(=O)O)cc1`, the Potency entry was “inactive”.

Take `CC(C)=CCC[C@H](C)CC=O`: the Potency entry was “inactive”.

As to `CCC(=O)OCc1ccccc1`, the Potency entry was “inactive”.

For `CCCCCC(=O)O[C@]1(C(C)=O)CC[C@H]2[C@@H]3CCC4=CC(=O)CC[C@]4(C)[C@H]3CC[C@@]21C`, the Potency entry was “inactive”.

On to `BrC1CCC(Br)C(Br)CCC(Br)C(Br)CCC1Br` (centres undefined), for which the Potency result was “inactive”.

Regarding `O=[N+]([O-])c1ccc2c(c1)Cc1ccccc1-2`, the Potency entry was “inactive”.

`CCC1COC(=O)O1` (centres undefined): the Potency entry was “inactive”.

In the case of `C=C(C)C(=O)OCCCCCCOC(=O)C(=C)C`, the Potency entry was “inactive”.

For `Cc1c2oc3c(C)ccc(C(=O)N[C@@H]4C(=O)N[C@H](C(C)C)C(=O)N5CCC[C@H]5C(=O)N(C)CC(=O)N(C)[C@@H](C(C)C)C(=O)O[C@@H]4C)c3nc-2c(C(=O)N[C@@H]2C(=O)N[C@H](C(C)C)C(=O)N3CCC[C@H]3C(=O)N(C)CC(=O)N(C)[C@@H](C(C)C)C(=O)O[C@@H]2C)c(N)c1=O` (I: T[dV]P[Sar][NMeV] / II: T[dV]P[Sar][NMeV]; ester I:1-I:C, II:1-II:C; linker I:N-II:N via Actinocin(9to1)), the Potency result was “inactive”.

Regarding `O=[N+]([O-])c1ccccc1Nc1ccccc1`, the Potency result was “inactive”.

For the compound `CCN1CCCC(OC(=O)C(c2ccccc2)c2ccccc2)C1` (centres undefined), the Potency result is “inactive”.

As to `O=C1CCCCCCCCCCCCCCCO1`, the Potency entry is “inactive”.

In the case of `O=C(O[C@@H](C(=O)O)[C@@H](OC(=O)c1ccccc1)C(=O)O)c1ccccc1`, the Potency result was “inactive”.

Regarding `CN(C)CCCNCCCN(C)C`, the Potency entry is “inactive”.

On to `CCC(=O)OC(C)c1ccccc1` (centres undefined), for which the Potency entry was “inactive”.

As for `CC(C)CC(C)(N)C#N` (centres undefined), the Potency entry is “inactive”.

For the compound `Cc1cc(C)cc(O)c1`, the Potency result is “inactive”.

`C=C(C)[C@@H]1CCC2=CC(=O)C[C@@H](C)[C@]2(C)C1`: the Potency entry is “inactive”.

With `O=c1[nH]c(=O)c2ccccc2o1`, the Potency entry is “inactive”.

For `COCCOCCOCCOCCO`, the Potency entry is “inactive”.

As for `CCCCCCCCCCCCCCC(=O)NC(CO)CCCCCCCCCCCCCC` (centres undefined), the Potency result was “inactive”.

Consider `C[C@@H]1CCC[C@H](C)N1CCCC(O)(c1ccccc1)c1ccccn1` (some centres undefined), for which the Potency entry is “inactive”.

In the case of `CCCCCCCCCC(C)=O`, the Potency entry is “inactive”.

With `CN(C)c1ccc(C(=N)c2ccc(N(C)C)cc2)cc1`, the Potency entry is “inactive”.

Consider `CCCCCCCCCC/C=C/C#N`, for which the Potency entry is “inactive”.

As for `CNC(=O)Nc1ccc(Cl)c(Cl)c1`, the Potency result is “inactive”.

With `[Cl][Eu]([Cl])[Cl]`, the Potency entry is “inactive”.

`c1cnc2cc3c(cc2n1)C1CNCC3C1`: the Potency entry was “inactive”.

On to `Nc1c(NC/C=C\COc2cc(CN3CCCCC3)ccn2)c(=O)c1=O`, for which the activation is 0.206% [at 11.8 µM].

`FC(F)(F)C(Cl)(Cl)Cl`: the Potency entry was “inactive”.

For `CCc1ccc(C=O)cc1`, the Potency result is “inactive”.

Consider `COC(=O)Cc1cccc2ccccc12`, for which the Potency result is “inactive”.

As for `CCCc1c2oc(C(=O)O)cc(=O)c2cc2c(=O)cc(C(=O)O)n(CC)c12`, the Potency result is “inactive”.

Turning to `CO[C@H]1C=CO[C@@]2(C)Oc3c(C)c(O)c4c(O)c(c(/C=N/N5CCN(C)CC5)c(O)c4c3C2=O)NC(=O)/C(C)=C\C=C[C@H](C)[C@H](O)[C@@H](C)[C@@H](O)[C@@H](C)[C@H](OC(C)=O)[C@@H]1C`, the Potency entry is “inactive”.

For the compound `O=C(O)Cc1ccc(CCNS(=O)(=O)c2ccc(Cl)cc2)cc1`, the Potency result is “inactive”.

Consider `Cc1cc(C)c(C(=O)O)c(C)c1`, for which the Potency result was “inactive”.
